Legend:
Test in all cases: DAPPL (digital affinity profiling via proximity ligation, sequencing); 10 mM Tris-HCl pH 7.5, 50 mM NaCl, 1 mM DTT, 4% glycerol, room temperature, 30 min; GST-TFs on glutathione beads, 16-mer random dsDNA library, 0.1% formaldehyde crosslink after washing; high values mean tight binding
FLI1 = target: T1, FLI1 (Homo sapiens, UniProt Q01543 1-452); conditions: protein: recombinant; tags: N-terminal GST; dsDNA, one strand shown
T1 sequence: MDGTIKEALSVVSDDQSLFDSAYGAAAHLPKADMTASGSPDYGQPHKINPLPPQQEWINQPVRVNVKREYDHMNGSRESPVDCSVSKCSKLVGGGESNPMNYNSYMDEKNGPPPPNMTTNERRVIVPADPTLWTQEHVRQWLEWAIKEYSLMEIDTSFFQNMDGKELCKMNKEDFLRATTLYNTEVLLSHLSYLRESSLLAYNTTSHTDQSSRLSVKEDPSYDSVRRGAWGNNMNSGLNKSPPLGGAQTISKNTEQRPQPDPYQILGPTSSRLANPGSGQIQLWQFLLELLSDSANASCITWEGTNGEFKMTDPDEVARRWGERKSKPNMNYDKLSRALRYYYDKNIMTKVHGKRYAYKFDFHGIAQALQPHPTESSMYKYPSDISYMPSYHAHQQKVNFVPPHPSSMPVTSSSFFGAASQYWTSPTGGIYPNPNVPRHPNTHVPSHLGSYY
Method in brief: (§1)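 GST fusions of human transcription factors were expressed in yeast and captured with glutathione beads. Once given DNA barcodes and pooled alongside a tag-only sample, they were incubated for 30 min at room temperature with 200 nmole of a random double-stranded 16-mer DNA library in Tris/NaCl/DTT/glycerol buffer, then washed, crosslinked (0.1% formaldehyde), proximity-ligated, PCR-amplified and sequenced on an Illumina NextSeq500. The binding signal of each hexamer is its read frequency for a factor divided by its frequency for the tag-only sample.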

ELK1 = target: T2, ELK1 (Homo sapiens, UniProt P19419 1-428); conditions: protein: recombinant; tags: N-terminal GST; dsDNA, one strand shown
T2 sequence: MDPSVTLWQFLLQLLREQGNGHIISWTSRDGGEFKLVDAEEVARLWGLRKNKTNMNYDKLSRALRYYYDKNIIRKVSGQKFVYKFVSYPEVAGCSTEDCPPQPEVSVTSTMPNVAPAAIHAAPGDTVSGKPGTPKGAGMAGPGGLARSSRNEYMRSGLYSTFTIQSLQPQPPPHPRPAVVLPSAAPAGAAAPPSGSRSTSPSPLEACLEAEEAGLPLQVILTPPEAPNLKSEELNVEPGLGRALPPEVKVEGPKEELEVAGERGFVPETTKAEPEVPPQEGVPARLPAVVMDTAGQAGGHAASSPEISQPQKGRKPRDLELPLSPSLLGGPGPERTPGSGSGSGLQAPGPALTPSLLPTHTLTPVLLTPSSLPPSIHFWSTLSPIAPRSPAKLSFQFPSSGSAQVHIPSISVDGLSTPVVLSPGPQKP
Method in brief: as §1

GABPA = target: T3, GABPA (Homo sapiens, UniProt Q06546 1-454); conditions: protein: recombinant; tags: N-terminal GST; dsDNA, one strand shown
T3 sequence: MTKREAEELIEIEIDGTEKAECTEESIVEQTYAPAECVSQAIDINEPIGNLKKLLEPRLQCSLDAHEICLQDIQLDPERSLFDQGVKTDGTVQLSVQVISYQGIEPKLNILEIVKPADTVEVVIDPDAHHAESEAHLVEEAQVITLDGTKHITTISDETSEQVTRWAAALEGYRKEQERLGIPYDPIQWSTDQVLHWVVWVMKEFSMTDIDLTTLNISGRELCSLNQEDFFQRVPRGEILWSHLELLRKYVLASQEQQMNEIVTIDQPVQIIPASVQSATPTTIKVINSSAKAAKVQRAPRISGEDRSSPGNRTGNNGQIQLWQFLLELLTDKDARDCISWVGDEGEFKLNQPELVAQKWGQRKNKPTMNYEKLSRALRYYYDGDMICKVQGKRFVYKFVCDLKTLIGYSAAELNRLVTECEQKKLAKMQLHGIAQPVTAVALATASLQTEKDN
Method in brief: as §1

ERG = target: T4, ERG (Homo sapiens, UniProt P11308 1-479); conditions: protein: recombinant; tags: N-terminal GST; dsDNA, one strand shown
T4 sequence: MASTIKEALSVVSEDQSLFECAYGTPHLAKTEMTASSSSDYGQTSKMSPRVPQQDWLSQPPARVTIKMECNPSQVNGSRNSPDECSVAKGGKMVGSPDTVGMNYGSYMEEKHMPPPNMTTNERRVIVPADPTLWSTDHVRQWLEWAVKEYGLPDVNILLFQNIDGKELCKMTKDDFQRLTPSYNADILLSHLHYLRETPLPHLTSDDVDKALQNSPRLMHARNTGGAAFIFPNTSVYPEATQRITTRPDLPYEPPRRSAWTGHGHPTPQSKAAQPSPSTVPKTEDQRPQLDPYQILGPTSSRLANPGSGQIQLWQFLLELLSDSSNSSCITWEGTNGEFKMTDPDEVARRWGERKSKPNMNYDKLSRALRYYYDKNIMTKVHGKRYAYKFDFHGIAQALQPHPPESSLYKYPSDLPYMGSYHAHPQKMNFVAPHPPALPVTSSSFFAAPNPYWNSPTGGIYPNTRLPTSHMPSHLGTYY
Method in brief: as §1

ELF1 = ELF1 (Homo sapiens, UniProt P32519 1-619); conditions: protein: recombinant; tags: N-terminal GST; dsDNA, one strand shown
Chain of ELF1 (P32519 whole entry): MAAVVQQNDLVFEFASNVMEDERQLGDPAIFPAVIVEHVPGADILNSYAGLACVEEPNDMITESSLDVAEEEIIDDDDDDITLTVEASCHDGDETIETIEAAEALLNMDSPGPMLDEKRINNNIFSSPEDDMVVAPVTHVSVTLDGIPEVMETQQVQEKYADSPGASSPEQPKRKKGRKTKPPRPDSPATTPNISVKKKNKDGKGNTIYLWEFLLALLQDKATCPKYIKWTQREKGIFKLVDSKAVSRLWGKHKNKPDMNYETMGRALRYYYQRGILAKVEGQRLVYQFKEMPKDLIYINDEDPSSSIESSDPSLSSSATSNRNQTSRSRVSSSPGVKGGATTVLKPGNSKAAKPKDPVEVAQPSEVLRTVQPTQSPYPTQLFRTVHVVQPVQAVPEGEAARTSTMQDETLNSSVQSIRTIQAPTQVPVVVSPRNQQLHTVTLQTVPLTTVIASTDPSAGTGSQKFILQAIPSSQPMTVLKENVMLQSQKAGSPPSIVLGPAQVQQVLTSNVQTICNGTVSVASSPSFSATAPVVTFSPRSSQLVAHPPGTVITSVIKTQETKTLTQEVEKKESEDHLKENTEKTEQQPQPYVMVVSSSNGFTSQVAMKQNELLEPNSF
Method in brief: as §1

EHF = target: T5, EHF (Homo sapiens, UniProt Q9NZC4 1-300); conditions: protein: recombinant; tags: N-terminal GST; dsDNA, one strand shown
T5 sequence: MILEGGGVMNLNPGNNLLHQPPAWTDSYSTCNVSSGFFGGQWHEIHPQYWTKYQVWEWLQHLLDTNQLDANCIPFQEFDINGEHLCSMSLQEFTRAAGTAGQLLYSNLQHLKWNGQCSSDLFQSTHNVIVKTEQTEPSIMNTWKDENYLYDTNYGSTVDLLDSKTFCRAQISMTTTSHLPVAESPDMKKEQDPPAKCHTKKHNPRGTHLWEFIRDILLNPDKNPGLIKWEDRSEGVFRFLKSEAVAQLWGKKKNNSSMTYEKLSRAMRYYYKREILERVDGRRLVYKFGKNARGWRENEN
Method in brief: as §1

SPI1 = SPI1 (Homo sapiens, UniProt P17947 1-270); conditions: protein: recombinant; tags: N-terminal GST; dsDNA, one strand shown
Method in brief: as §1

SPIB = SPIB (Homo sapiens, UniProt Q01892 1-262); conditions: protein: recombinant; tags: N-terminal GST; dsDNA, one strand shown
Chain of SPIB (Q01892 whole entry): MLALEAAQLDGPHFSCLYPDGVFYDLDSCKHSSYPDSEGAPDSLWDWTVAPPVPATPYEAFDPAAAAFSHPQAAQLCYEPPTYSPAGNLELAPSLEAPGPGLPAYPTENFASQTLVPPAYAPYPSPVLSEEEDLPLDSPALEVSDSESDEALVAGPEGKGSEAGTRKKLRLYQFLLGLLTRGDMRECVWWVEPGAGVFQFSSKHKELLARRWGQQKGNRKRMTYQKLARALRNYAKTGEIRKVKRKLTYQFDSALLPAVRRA
Method in brief: as §1

ELK3 = target: T6, ELK3 (Homo sapiens, UniProt P41970 1-407); conditions: protein: recombinant; tags: N-terminal GST; dsDNA, one strand shown
T6 sequence: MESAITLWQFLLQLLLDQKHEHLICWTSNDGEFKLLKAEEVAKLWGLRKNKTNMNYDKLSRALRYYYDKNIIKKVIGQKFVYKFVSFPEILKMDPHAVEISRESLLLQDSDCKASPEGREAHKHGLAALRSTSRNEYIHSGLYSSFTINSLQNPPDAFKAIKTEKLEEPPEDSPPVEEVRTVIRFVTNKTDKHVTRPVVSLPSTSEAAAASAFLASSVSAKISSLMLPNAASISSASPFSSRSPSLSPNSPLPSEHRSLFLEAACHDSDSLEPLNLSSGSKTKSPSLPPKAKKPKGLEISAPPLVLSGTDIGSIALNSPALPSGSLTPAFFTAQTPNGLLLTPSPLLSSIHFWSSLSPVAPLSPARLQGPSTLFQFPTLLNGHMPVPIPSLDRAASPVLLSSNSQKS
Method in brief: as §1

FEV = target: T7, FEV (Homo sapiens, UniProt Q99581 1-238); conditions: protein: recombinant; tags: N-terminal GST; dsDNA, one strand shown
T7 sequence: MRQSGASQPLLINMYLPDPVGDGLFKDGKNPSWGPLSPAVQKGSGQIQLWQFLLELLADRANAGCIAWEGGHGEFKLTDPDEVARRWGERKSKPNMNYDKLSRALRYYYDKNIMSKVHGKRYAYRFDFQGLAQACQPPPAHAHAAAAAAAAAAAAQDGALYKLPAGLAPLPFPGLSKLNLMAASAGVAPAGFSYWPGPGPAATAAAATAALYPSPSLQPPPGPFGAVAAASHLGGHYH
Method in brief: as §1

ETV5 = ETV5 (Homo sapiens, UniProt P41161 1-510); conditions: protein: recombinant; tags: N-terminal GST; dsDNA, one strand shown
Chain of ETV5 (P41161 whole entry): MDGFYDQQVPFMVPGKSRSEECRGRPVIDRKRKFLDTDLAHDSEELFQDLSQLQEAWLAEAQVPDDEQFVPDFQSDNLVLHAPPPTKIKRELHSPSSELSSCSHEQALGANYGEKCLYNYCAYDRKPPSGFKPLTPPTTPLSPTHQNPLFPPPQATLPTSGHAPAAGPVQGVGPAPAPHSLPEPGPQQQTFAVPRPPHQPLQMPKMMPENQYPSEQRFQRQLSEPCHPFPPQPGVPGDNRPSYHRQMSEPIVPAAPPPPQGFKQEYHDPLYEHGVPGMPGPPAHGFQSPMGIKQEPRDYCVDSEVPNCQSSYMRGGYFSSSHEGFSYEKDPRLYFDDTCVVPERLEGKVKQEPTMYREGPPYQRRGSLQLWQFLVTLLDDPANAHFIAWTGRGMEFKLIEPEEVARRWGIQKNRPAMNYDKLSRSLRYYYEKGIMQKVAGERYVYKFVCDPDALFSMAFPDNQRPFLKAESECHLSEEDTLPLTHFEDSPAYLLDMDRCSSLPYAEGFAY
Method in brief: as §1

HSF1 = HSF1 (Homo sapiens, UniProt Q00613 1-529); conditions: protein: recombinant; tags: N-terminal GST; chain copies: 3; dsDNA, one strand shown
Chain of HSF1 (Q00613 whole entry): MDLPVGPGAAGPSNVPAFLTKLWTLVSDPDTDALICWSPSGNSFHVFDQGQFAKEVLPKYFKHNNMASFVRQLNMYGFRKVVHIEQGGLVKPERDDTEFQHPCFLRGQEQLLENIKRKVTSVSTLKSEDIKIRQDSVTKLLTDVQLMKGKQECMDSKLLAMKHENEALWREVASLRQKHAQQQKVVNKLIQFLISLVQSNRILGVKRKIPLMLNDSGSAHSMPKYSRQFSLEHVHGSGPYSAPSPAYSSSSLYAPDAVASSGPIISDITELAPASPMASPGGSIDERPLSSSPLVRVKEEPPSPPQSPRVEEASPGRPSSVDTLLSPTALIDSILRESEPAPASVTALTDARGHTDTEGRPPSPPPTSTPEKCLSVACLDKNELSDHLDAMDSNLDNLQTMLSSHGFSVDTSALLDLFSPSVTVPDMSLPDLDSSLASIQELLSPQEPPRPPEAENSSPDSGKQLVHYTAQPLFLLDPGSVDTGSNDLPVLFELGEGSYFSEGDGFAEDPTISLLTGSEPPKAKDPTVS
Method in brief: as §1

SPIC = target: T8, SPIC (Homo sapiens, UniProt Q8N5J4 1-248); conditions: protein: recombinant; tags: N-terminal GST; dsDNA, one strand shown
T8 sequence: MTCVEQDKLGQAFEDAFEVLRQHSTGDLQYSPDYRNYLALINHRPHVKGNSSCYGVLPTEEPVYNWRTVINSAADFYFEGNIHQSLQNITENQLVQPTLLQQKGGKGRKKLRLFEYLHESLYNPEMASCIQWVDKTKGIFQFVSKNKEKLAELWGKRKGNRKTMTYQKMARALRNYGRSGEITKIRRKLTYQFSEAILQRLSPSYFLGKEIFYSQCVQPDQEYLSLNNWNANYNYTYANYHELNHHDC
Method in brief: as §1

ELF4 = ELF4 (Homo sapiens, UniProt Q99607 1-663); conditions: protein: recombinant; tags: N-terminal GST; dsDNA, one strand shown
Chain of ELF4 (Q99607 whole entry): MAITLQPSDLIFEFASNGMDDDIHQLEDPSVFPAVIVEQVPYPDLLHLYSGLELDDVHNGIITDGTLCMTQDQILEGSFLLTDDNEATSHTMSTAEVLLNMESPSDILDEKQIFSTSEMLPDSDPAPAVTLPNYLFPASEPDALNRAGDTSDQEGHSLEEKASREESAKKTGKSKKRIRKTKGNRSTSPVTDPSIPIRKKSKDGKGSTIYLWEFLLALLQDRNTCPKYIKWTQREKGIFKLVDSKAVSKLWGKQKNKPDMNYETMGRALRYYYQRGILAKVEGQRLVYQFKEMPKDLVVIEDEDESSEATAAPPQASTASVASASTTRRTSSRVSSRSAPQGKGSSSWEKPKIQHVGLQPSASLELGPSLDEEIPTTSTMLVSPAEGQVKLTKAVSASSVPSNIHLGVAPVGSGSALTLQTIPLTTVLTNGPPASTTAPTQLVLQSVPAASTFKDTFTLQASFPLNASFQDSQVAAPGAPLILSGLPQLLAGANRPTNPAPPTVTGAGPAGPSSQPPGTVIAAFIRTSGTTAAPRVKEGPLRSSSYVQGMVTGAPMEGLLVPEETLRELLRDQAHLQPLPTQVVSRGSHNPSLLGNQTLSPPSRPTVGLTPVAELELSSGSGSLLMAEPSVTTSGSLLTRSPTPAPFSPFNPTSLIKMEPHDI
Method in brief: as §1

ELK4 = target: T9, ELK4 (Homo sapiens, UniProt P28324-2 1-405); conditions: protein: recombinant; tags: N-terminal GST; dsDNA, one strand shown
T9 sequence: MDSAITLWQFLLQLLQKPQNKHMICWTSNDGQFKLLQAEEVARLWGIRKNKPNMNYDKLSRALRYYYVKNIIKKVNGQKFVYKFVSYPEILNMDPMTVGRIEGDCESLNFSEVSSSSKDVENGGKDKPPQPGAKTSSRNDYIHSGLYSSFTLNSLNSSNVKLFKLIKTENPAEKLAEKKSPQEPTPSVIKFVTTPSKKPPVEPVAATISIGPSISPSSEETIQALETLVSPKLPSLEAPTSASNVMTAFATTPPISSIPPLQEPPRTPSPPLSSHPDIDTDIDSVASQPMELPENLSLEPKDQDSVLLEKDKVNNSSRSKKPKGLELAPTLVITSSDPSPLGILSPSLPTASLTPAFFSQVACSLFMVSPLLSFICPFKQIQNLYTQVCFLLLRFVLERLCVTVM
Method in brief: as §1

ETV2 = target: T10, ETV2 (Homo sapiens, UniProt O00321 1-342); conditions: protein: recombinant; tags: N-terminal GST; dsDNA, one strand shown
T10 sequence: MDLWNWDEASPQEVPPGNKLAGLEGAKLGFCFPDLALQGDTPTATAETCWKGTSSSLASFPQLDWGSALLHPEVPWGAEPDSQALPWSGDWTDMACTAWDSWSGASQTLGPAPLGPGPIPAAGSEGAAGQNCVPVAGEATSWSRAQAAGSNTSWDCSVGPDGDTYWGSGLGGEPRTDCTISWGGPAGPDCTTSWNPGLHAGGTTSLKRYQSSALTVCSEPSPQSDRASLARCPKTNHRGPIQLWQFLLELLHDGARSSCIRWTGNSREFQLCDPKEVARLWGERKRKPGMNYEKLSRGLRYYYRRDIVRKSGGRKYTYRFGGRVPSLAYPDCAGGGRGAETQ
Method in brief: as §1

ELF3 = target: T11, ELF3 (Homo sapiens, UniProt P78545 1-371); conditions: protein: recombinant; tags: N-terminal GST; dsDNA, one strand shown
T11 sequence: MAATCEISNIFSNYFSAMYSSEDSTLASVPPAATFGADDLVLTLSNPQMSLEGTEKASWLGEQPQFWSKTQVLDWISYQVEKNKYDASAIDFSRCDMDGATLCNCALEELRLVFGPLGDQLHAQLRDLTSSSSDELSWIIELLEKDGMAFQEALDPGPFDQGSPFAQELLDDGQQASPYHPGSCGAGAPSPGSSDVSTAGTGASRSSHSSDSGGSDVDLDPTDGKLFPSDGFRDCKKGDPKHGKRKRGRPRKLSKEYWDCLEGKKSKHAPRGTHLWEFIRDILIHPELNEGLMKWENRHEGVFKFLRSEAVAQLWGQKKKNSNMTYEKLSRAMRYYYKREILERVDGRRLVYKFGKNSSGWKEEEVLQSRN
Method in brief: as §1

CRX = CRX (Homo sapiens, UniProt O43186 1-299); conditions: protein: recombinant; tags: N-terminal GST; dsDNA, one strand shown
Chain of CRX (O43186 whole entry): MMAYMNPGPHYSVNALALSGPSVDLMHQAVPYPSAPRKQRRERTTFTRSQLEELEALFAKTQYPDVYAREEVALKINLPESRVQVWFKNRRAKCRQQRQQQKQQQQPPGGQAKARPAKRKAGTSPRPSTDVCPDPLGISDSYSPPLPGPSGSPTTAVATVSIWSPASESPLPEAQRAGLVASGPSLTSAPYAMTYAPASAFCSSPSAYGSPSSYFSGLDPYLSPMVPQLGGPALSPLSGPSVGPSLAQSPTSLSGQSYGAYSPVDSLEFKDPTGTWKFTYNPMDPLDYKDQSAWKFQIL
Method in brief: as §1

ETV1 = ETV1 (Homo sapiens, UniProt P50549 1-477); conditions: protein: recombinant; tags: N-terminal GST; dsDNA, one strand shown
Chain of ETV1 (P50549 whole entry): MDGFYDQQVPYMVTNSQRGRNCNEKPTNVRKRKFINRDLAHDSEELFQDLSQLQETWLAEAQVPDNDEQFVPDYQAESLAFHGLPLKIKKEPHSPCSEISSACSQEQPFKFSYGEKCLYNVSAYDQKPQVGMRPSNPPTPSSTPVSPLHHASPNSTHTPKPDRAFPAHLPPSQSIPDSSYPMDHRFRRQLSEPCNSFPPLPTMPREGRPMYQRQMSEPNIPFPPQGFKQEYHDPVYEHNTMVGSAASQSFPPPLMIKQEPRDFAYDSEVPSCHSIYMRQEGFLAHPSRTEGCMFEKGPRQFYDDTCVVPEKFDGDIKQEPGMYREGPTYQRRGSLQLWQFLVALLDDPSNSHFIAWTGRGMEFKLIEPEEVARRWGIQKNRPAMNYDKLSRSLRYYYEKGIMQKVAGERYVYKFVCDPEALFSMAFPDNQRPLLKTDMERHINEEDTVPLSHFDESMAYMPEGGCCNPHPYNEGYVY
Method in brief: as §1

Q: Which binding signal (FLI1) does the source give for TTCCTT here?
A: 1.88 fold enrichment (6-mer frequency, TF over GST control)

Q: What about the binding signal (ELK1) of the same sequence?
A: 1.79 fold enrichment (6-mer frequency, TF over GST control)

Q: And the binding signal (GABPA)?
A: 1.84 fold enrichment (6-mer frequency, TF over GST control)

Q: What about the binding signal (ERG) of the same sequence?
A: 2.11 fold enrichment (6-mer frequency, TF over GST control)

Q: What about the binding signal (ELF1) of the same sequence?
A: 1.96 fold enrichment (6-mer frequency, TF over GST control)

Q: What about the binding signal (EHF) of the same sequence?
A: 2.02 fold enrichment (6-mer frequency, TF over GST control)

Q: What about the binding signal (SPI1) of the same sequence?
A: 2.25 fold enrichment (6-mer frequency, TF over GST control)

Q: And the binding signal (SPIB)?
A: 2.01 fold enrichment (6-mer frequency, TF over GST control)

Q: What about the binding signal (ELK3) of the same sequence?
A: 2.09 fold enrichment (6-mer frequency, TF over GST control)

Q: And the binding signal (FEV)?
A: 1.76 fold enrichment (6-mer frequency, TF over GST control)

Q: And the binding signal (ETV5)?
A: 2 fold enrichment (6-mer frequency, TF over GST control)

Q: What about the binding signal (HSF1) of the same sequence?
A: 1.61 fold enrichment (6-mer frequency, TF over GST control)

Q: What about the binding signal (SPIC) of the same sequence?
A: 1.99 fold enrichment (6-mer frequency, TF over GST control)

Q: And the binding signal (ELF4)?
A: 1.79 fold enrichment (6-mer frequency, TF over GST control)

Q: What about the binding signal (ELK4) of the same sequence?
A: 1.75 fold enrichment (6-mer frequency, TF over GST control)

Q: And the binding signal (ETV2)?
A: 1.79 fold enrichment (6-mer frequency, TF over GST control)

Q: What about the binding signal (ELF3) of the same sequence?
A: 1.76 fold enrichment (6-mer frequency, TF over GST control)

Q: And the binding signal (CRX)?
A: 1.33 fold enrichment (6-mer frequency, TF over GST control)

Q: What about the binding signal (ETV1) of the same sequence?
A: 2.04 fold enrichment (6-mer frequency, TF over GST control)

Source: publication PMC7862700, “An all-to-all approach to the identification of sequence-specific readers for epigenetic DNA modifications on cytosine”
